About 830 (0.38%) of roughly 220,000 compounds were called active.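 Rule for the calls: active = compound inhibiting the enzyme by more than half at any dose during confirmatory dose-response retesting; inconclusive = strong single-dose inhibitors picked by rank but not retested; inactive = the rest.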 These entries were drawn from the full list. Measured potencies and affinities stand elsewhere.
biological target: Leucine aminopeptidase (Plasmodium falciparum (isolate 3D7)) (UniProt Q8IL11); test: P. falciparum M17LAP inhibitors, primary screen, biochemical, fluorogenic H-Leu-NHMec substrate, 1536-well (AID 1619); conditions: recombinant M17LAP, H-Leu-NHMec fluorogenic kinetic assay; at 30 µM; hits give high values;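 note: plate controls were full reaction with DMSO carrier for no effect and no enzyme background for full effect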
Sequence (Q8IL11 whole entry, looked up): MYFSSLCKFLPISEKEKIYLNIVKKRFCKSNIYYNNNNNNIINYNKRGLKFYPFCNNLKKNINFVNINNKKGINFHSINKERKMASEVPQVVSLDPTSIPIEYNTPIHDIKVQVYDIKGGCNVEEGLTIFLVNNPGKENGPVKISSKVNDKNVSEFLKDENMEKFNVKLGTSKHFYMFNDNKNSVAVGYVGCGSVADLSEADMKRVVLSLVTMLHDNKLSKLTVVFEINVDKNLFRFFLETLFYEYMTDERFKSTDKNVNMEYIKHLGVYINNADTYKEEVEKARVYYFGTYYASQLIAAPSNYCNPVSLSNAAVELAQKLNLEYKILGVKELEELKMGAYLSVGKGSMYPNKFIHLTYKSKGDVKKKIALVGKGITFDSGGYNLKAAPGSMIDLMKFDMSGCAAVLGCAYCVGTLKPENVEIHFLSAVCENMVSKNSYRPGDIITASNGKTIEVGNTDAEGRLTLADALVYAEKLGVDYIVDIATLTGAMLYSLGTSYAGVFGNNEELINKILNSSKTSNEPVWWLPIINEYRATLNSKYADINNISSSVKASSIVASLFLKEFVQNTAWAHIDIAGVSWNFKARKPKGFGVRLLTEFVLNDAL

inhibition, inactive:
CCCn1cnc2c(=S)nc(N)[nH]c21 16.6%
CC(C)c1ccc(-c2nc(N3CCCC3)nc3n[nH]c(N)c23)cc1 27.7%
c1ccc(-c2nnc(N3CCOCC3)nc2-c2ccccc2)cc1 5.71%
Nc1nc(N2CCOCC2)nc2ccccc12 -12%
COc1ccc(-c2cc(C(F)(F)F)nc(N3CCOCC3)n2)cc1 4.95%
CC(C)c1ccc(-c2nc(N3CCCCCC3)nc3n[nH]c(N)c23)cc1 35.4%
COc1ccc(N2CCN(c3nc(Cl)nc(N4CCOCC4)n3)CC2)cc1 11.3%
COCCNC(=S)NNc1ccccc1[N+](=O)[O-] 0.4%
CC(C)=NOc1nc(N2CCOCC2)nc(N2CCOCC2)n1 -6.17%
CCOC(=O)Cn1nnnc1CN(Cc1ccccc1)Cc1cc2cc(CC)ccc2[nH]c1=O -7.17%
CCOC(=O)c1sc(NC(=O)CC)c(C#N)c1C -11.2%
O=C(CN1C(=O)CCC1=O)Nc1ccc(Cc2ccc(NC(=O)CN3C(=O)CCC3=O)cc2)cc1 1.75%
Cc1ccc(NC(=O)Cn2nnc3ccccc3c2=O)cc1C -2.19%
Cc1ccc(NC(=O)Cn2nnc3ccccc3c2=O)cc1 -0.57%
N#Cc1c(NC(=O)CCn2cnc3ccccc3c2=O)oc(-c2ccccc2)c1-c1ccccc1 -1.46%
O=C(Cn1cnc2cc([N+](=O)[O-])ccc2c1=O)Nc1ccc2c(c1)CCC2 25.1%
COC(=O)c1ccc(C)c(NC(=O)Cn2cnc3ccccc3c2=O)c1 54.1%
N#Cc1c(NC(=O)CSc2ccccn2)oc(-c2ccccc2)c1-c1ccccc1 3.85%
O=C(Cn1cnc2ccccc2c1=O)Nc1ccc2c(c1)OCCO2 5.1%
COc1ccc(NC(=O)Cn2cnc3ccccc3c2=O)cc1OC 14.4%
COC(=O)c1ccc(NC(c2ccc(Cl)cc2)P(=O)(OC)OC)cc1 (stereo not given) 4.43%
CS(=O)(=O)N(CC(=O)Nc1ccc(S(=O)(=O)N2CCCC2)cc1)c1ccccc1 1.45%
Cn1c(SCC(=O)C(C)(C)C)nnc1-c1ccc(F)cc1 0.55%
CN(O)/C=C/C(=O)c1ccc(Br)cc1 -3.22%
C[C@@H]1C[C@H](O)c2cc(Cl)ccc2N1 5.04%
CCOC(=O)C1(CCCc2ccccc2)CCN(C(=O)CCc2cnccn2)CC1 -4.8%
COc1ccc(-c2cc(=O)oc3cc(OCC(C)=O)ccc23)cc1 10.9%
CC(Oc1ccc2c(-c3ccccc3)cc(=O)oc2c1)C(=O)O (stereo not given) 36.3%
N#C/C(=C\c1cn[nH]c1-c1ccccc1Br)C(=O)O 4.87%
CCCc1cc(=O)n2[nH]c(NCc3ccccc3Cl)nc2n1 23%
Cc1cccc(N(C(=O)c2csnn2)C(C(=O)NC(C)(C)C)c2cccs2)c1 (stereo not given) 9.85%
CCc1nc(N2CCN(C(C)=O)CC2)c(C#N)c2c1COC(C)(C)C2 -49.5%
O=C(c1cnn(C(=O)c2ccc(O)cc2)c1)c1ccccc1O -4.26%
O=C(c1cnn(-c2ccccc2)c1)c1ccccc1O -6.3%
CCCc1nnc(SCc2ccc(OC)cc2)n1N 9.43%
COc1ccc(-c2nc(-c3cccc(C(F)(F)F)c3)no2)cc1OC -5.65%
Cc1cccc(NC(=O)COc2ccc(/C=C\c3[nH]c(=O)[nH]c(=O)c3[N+](=O)[O-])cc2)c1 23.7%
CNC(=O)CSc1nc(-c2ccccc2)c(-c2ccccc2)o1 3.38%
NC(=O)CSc1nc(-c2ccccc2)c(-c2ccccc2)o1 -9.73%
CC(C)C(=O)Nc1ccc(NC(=O)c2ccccn2)cn1 7.94%
CNC(=O)c1sccc1S(=O)(=O)Cc1c(Cl)cccc1Cl 0.44%
CCOC(=O)c1c(NC(=O)C2CC2)sc(C)c1CC -1.68%
CCOC(=O)c1sc(NC(=O)C2C3C=CC(C3)C2C(=O)O)nc1C (stereo not given) 3.83%
CCOC(=O)c1c(NC(=O)C2C3C=CC(CC3)C2C(=O)O)sc(C)c1C (stereo not given) 46.5%
COC(=O)c1cc(C)sc1NC(=O)C1C2C=CC(CC2)C1C(=O)O (stereo not given) 47%
CCOCCCn1c(=O)c(NC(=O)c2ccc(OCC)cc2)c2n(c1=S)CCCCC2 10.1%
O=C(NC1CCCC1)C1C2C=CC3(CN(Cc4cccs4)C(=O)C13)O2 (stereo not given) -3.35%
O=C(NCC1CCCO1)C1C2C=CC3(CN(Cc4cccs4)C(=O)C13)O2 (stereo not given) 15.4%
Cc1ccc(S(=O)(=O)N(C)CCCC(=O)NC(C)(C)C)cc1 -1.26%
O=C1CN(S(=O)(=O)c2ccc(Cl)cc2)CC(=O)N1CCc1ccccc1 -1.31%
COc1ccc(C2=Nn3c(nnc3-c3ccccc3OC)SC2)cc1OC 26.3%
CCOc1ccc(C2=Nn3c(nnc3-c3ccccc3OC)SC2)cc1 8.39%
CC(=O)Nc1nc(CCN2C(=O)c3ccccc3C2=O)cs1 0.9%
Cc1cccc2cc(C(c3nnnn3CC3CCCO3)N3CCCc4ccccc43)c(=O)[nH]c12 (stereo not given) 10.5%
CC(C)c1ccc(O)c(NC(=O)c2cccnc2)c1 7.21%
CN1C2CCC1/C(=C\c1ccccc1Cl)C(=O)/C2=C\c1ccccc1Cl 3.79%
CN1C2CCC1/C(=C\c1ccccc1)C(=O)/C2=C\c1ccccc1 5.66%
O=c1[nH]cnc2scc(-c3cccs3)c12 -7.24%
COc1ccc(OC)c(S(=O)(=O)n2nnc3ccccc32)c1 56.9%
COc1ccc(Cl)cc1S(=O)(=O)n1nnc2ccccc21 49%
O=S(=O)(Nc1cccc(-c2ccc3nncn3n2)c1)c1ccc(Cl)s1 26.4%
CN(C)c1cccc(-c2nnc(SCCCC#N)o2)c1 -3.34%
CCOC(=O)Cc1csc(NC(=O)NC2(C(F)(F)F)Oc3ccccc3O2)n1 6.11%
CCOC(=O)Cc1csc(NC(=O)NC2(C(F)(F)F)Oc3ccc(Cl)cc3O2)n1 (stereo not given) 52.5%
C=CCn1c(COC)nnc1SCC(=O)c1ccc(F)cc1 -1.58%
CC(C)(C)c1ccc(C(=O)NN2C(=O)CSC2=S)cc1 5.92%
Cc1ccc(C(=O)NN2C(=O)CSC2=S)cc1 33.1%
COc1ccccc1CNC(=O)CN1C(=O)C(C)N(c2ccc(C)cc2)C1=O (stereo not given) -0.45%
Cc1c(NS(=O)(=O)c2ccccc2)c(=O)n(-c2ccccc2)n1C -14.2%
O=S(=O)(Nc1nc2ccccc2nc1NCC1CCCO1)c1cccc(Cl)c1 (stereo not given) 12.2%
O=S(=O)(Nc1nc2ccccc2nc1NCCO)c1cccc(Cl)c1 45%
Cc1c(Nc2nc3ccccc3nc2N2CCN(c3ccccc3)CC2)c(=O)n(-c2ccccc2)n1C 9.74%
Cc1ccc(Nc2nc3ccccc3nc2Nc2c(C)n(C)n(-c3ccccc3)c2=O)cc1 -3.59%
Cc1c(Nc2nc3ccccc3nc2NS(=O)(=O)c2cccs2)c(=O)n(-c2ccccc2)n1C 35.4%
Cc1ccc(N(Cc2cc3ccccc3[nH]c2=O)S(=O)(=O)c2ccccc2)cc1 9.01%
CCN(CC)C(=O)CSc1nnc(-c2ccc(S(=O)(=O)N3CCCC3)cc2)o1 -8.97%
CCOC(=O)C1=NNC2C(=O)N(Cc3ccccc3)C(=O)C12 (stereo not given) 5.31%
COC(=O)C1=C(C)N(c2ccc(OC)cc2)C(C)=C(C(=O)OC)C1c1ccc(OC)cc1 -14.2%
Cc1nc2ccccc2c2c1C(=O)NC2=O -0.48%
CCOC(=O)C1CCN(c2cc(=O)n(C3CCCCC3)c(=O)[nH]2)CC1 7.51%
CS(=O)(=O)N(CC(=O)Nc1ccc(S(=O)(=O)N2CCOCC2)cc1)c1ccccc1Cl 12.3%
COc1ccccc1Cn1[nH]nnc1=S 5.05%
COc1ccc([C@H]2[C@H](C(=O)OC(C)(C)C)N3N=Cc4ccccc4C3C23C(=O)c2ccccc2C3=O)cc1OC (stereo not given in full) 21.8%
COc1ccc([C@H]2[C@H](C(=O)OC(C)(C)C)N3N=Cc4ccccc4C3C23C(=O)c2ccccc2C3=O)c(OC)c1 (stereo not given in full) 34.9%
CC(C)CCn1nnnc1C(c1ccc(N(C)C)cc1)N1CCN(C(=O)c2ccco2)CC1 (stereo not given) 8.08%
O=C(O)c1ccc(NC(=O)C2CC=CCC2C(=O)O)cc1 (stereo not given) 2.25%
COC(=O)c1cc(C)sc1NC(=O)C1CC=CCC1C(=O)O (stereo not given) 36.3%
CC1=C(C)CC(C(=O)NNC(=O)c2cccc(Cl)c2)C(C(=O)O)C1 (stereo not given) 27.5%
O=C(O)C1CC=CCC1C(=O)NNc1ccccc1 (stereo not given) 1.11%
O=C(O)C1CC=CCC1C(=O)Nc1cccnc1 (stereo not given) 20.5%
O=C(NNC(=O)C1CC1c1ccccc1)Nc1cccc(Cl)c1 (stereo not given) -2.69%
COC(=O)c1cc(NC(=O)C2CC2)cc(C(=O)OC)c1 4.68%
O=C(CCSc1ccccc1)NC1CCCCCC1 2.59%
COc1ccc(C(=O)NCCCCCC(=O)N/N=C/c2ccco2)cc1OC -1.79%
C=CCn1c(-c2ccc(OC)c(OC)c2)n[nH]c1=S 13.8%

Reference: PubChem BioAssay AID1619 (SRMLSC, 2009)
